Compound activity as filed in PubChem.
In the library only some 3.9% were active in any assay of this set; here they are far more common.
TWEAK-Fn14 inh: inhibitors of TWEAK-Fn14 interaction signaling. 360,000 compounds, 2% hits. inhibition, % at 10 µM. TWEAK-stimulated Fn14 reporter cells, luciferase luminescence, 8 h. AID 1159606; in the data active = inhibition above about 50%
TROY signal inh: TROY signaling inhibition. Q293 LMP1-TROYcd NF-kB luciferase reporter, 4 h. inhibition, % at 10 µM. 360,000 compounds, 0.98% hits;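 active = compounds whose plate-normalised and pattern-corrected inhibition of the luciferase reporter signal at the single screening dose is 50% or more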
HIF-2a inh: blocks HIF-2a reporter activity | AID 624352 | inhibition, % at 18.8 µM | 360,000 compounds, 0.72% hits | 786-0 RCC cells HIF-2a reporter, luciferase luminescence, overnight;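 active = inhibition of the luminescence signal of 40% or more relative to plate controls, in a single-dose primary screen at 18.75 µM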
aSyn UTR inh: 5' untranslated region of α-synuclein, MLPCN primary screen. alpha-synuclein 5'UTR reporter, inhibitor activity. AID 1813. 300,000 compounds, 0.82% hits. inhibition, % (tested at 7.5 µM); in the data active = inhibition above about 60%;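 note: H4 neuroglioblastoma cells stably carrying SNCA 5'UTR luciferase fusion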
HSP90 refold inh: inhibitors of HSP90 luciferase refolding in rabbit reticulocyte lysate; luciferase refolding luminescence, 3 h; inhibition, % at 5.6 µM; 290,000 compounds, 0.91% hits; AID 1789;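 active = inhibition above the screen-wide mean plus 3 SD, computed separately per campaign, cut at about 16% in these data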;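 note: inhibitors lower the luminescence because luciferase stays unfolded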
TRAIL sens C8: caspase-8 TRAIL sensitization; AID 624354; inhibition (viability loss, TRAIL sensitization), % at 10 µM; 360,000 compounds, 1% hits; NB7+C8 cells + TRAIL, ATPlite viability luminescence;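 active = compounds causing at least 50% loss of cell viability in the single-dose screen, relative to plate controls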
HIF-2a inh conf: confirmation of HIF-2a inhibitors; shares compounds with HIF-2a inh; 786-0 RCC cells, HIF-2a luciferase reporter luminescence, overnight; inhibition, % at 18.8 µM; 1,800 compounds, 56% hits;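 active = mean inhibition across four replicates of at least 40 percent at the single tested concentration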
HIF-1a counter: inhibits HIF-1a reporter, a counter-screen for HIF-2a inhibitors | inhibition, % at 18.8 µM | 1,800 compounds, 72% hits | MiaPaCa-2 HIF-1a luciferase reporter, desferoxamine, overnight | shares compounds with HIF-2a inh | AID 651589;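 active = mean inhibition of the reporter signal across four replicates at the single tested dose of 50% or more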
Numbers stand for hits; 0 = inactive; - = no result shown.

SMILES	TWEAK-Fn14 inh	TROY signal inh	HIF-2a inh	aSyn UTR inh	HSP90 refold inh	TRAIL sens C8	HIF-2a inh conf	HIF-1a counter
O=C1NC2C(O)C(O)C(O)C(O)C2c2cc3c(c(O)c21)OCO3 (stereo not drawn)	99	81	66	-	-	0	70	105
NC(Cc1ccccc1)c1nn[nH]n1 (stereo not drawn)	0	0	0	-	-	0	-	-
C[C@]12CCC(=O)C[C@H]1CC[C@@H]1[C@@H]2CC[C@]2(C)C(=O)CC[C@@H]12	0	0	0	-	-	0	-	-
CCC(C)C1NC(=O)C2CCCN2C(=O)C(CC(C)C)OC(=O)CCNC(=O)C(C)N(C)C(=O)C(C(C)C)N(C)C1=O (stereo not drawn)	0	0	0	-	-	0	-	-
O=C(NC(=S)N1CC1)c1ccccc1	0	0	0	-	-	0	-	-
N=C(N)c1c(O)n(C2CCCCC2)c(=O)n(C2CCCCC2)c1=O	0	0	52	-	0	0	0	97
CCCCCN1C(=O)c2cc(OC)ccc2[C@@]2(C(=O)OCC)Cc3cc(Cl)ccc3[C@@H]12	77	52	80	-	-	85	97	105
O=c1c(C=NCc2cccs2)c(O)n(C2CCCCC2)c(=O)n1C1CCCCC1	0	0	0	0	0	0	-	-
CCC(c1nnnn1C1CCCC1)N1CCC2(CC1)C(=O)NCN2c1ccccc1 (stereo not drawn)	0	0	0	-	-	0	-	-
CCCCCC[N+](=O)[O-]	0	0	0	-	-	0	-	-
CCOC(=O)[C@]12Cc3ccccc3[C@H]1N(Cc1ccccc1)C(=O)c1cc(OC)ccc12	0	0	0	-	-	0	-	-
CCOC(=O)CC(SP1(=S)OCC2(CC=CCC2)CO1)C(=O)OCC (stereo not drawn)	0	0	0	-	-	0	-	-
C=CCCC[C@@H]1OC(=O)CNC(=O)C([C@@H](C)CC)NC(=O)[C@@H]2CCCN2C(=O)C([C@@H](C)CC)OC(=O)[C@H](Cc2ccccc2)N(C)C(=O)[C@H](C(C)C)NC(=O)C1(C)C (stereo partly drawn)	0	0	82	-	-	0	0	104
c1coc(CN2Cc3ccccc3-n3nncc3C2)c1	0	0	0	-	-	0	-	-
c1ccc2oc(-c3ccc4c(c3)CNCc3cnnn3-4)cc2c1	0	0	0	-	-	0	-	-
CCC1(CC)C(=O)NC(=O)N(CCc2ccccn2)C1=O	0	0	0	-	-	0	-	-
C=CC12CN(C)C3C4COC(CC41)C1(C(=O)Nc4ccccc41)C32 (stereo not drawn)	0	0	0	-	-	0	-	-
CC1CC(C)CC(C)C(O)C(C#N)=CC=CCC(C2CCCC2C(=O)O)OC(=O)CC(O)C(C)C1 (stereo not drawn)	100	81	78	-	-	66	76	104
CCOC(=O)[C@@H]1[C@H]2COc3ccc(Br)cc3[C@H]2N2C(=O)N(c3cccc(C)c3)C(=O)[C@]12C	0	0	0	-	-	0	-	-
O=C1NC2C(=CC(O)C(O)C2O)c2cc3c(c(O)c21)OCO3 (stereo not drawn)	95	84	85	-	-	77	84	106
CS(=O)(=O)c1ccc(C2=C(CNC(=O)c3nccs3)[C@H]3CC[C@@H](C2)N3Cc2ccco2)cc1	0	0	0	-	-	0	-	-
CCCCCCCCCCCCCCCC[N+](C)(C)C	0	0	56	98	-	85	42	79
CC(=O)OCC12CC(OC(=O)CC(C)C)C(C)=CC1OC1C(O)C(OC(C)=O)C2(C)C12CO2 (stereo not drawn)	93	82	82	-	-	57	79	102
